The whole screen tested about 7,900 compounds, of which about 400 (5.1%) showed an effect of 50% or more. The entries come from a sample that favours strong results as a whole.

The target of this experiment is Parkinson's disease protein 7 (PARK7/DJ1) (human, UniProt Q99497). Kind of experiment: primary screen, percent inhibition; read as competition with a fluorescent probe by fluorescence polarization; higher = more effect of the substance. As to conditions: 100 µM. The method in brief: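 Fluorescence-polarization probe displacement (JYQ-107, 20 nM final, 2 h) after 2 h preincubation of PARK7 (0.2 μM final) with each fragment at 100 μM final. Read-out ex/em 480/520 nm; remaining activity derived from FP signal loss relative to reference controls.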
Parkinson's disease protein 7 (PARK7/DJ1), sequence (Q99497 whole entry, looked up, the tested form may be a part): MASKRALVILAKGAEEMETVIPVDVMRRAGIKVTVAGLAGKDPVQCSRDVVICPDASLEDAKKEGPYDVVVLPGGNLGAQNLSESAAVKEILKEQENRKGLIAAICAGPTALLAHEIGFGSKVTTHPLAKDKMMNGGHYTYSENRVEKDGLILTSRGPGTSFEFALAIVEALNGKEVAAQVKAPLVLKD
The compound `O=C(N1CCc2sccc2C1)n1ccnc1` gave an Inhibition % of 15.4%.

With `O=S(=O)(F)c1ccccc1O`, the Inhibition % stood at 9.92%.

In turn, `C=CC(=O)NCC1CCC(F)(F)CC1` had an Inhibition % of 5.38%.

For `O=C(CCl)NC(=O)c1ccco1`, the Inhibition % is reported as 22.8%.

As for `C=CC(=O)N1CCOC(C)(C(F)F)C1` (centres unmarked), the Inhibition % is recorded as 7.7%.

`N#Cc1cn(CCS)c(=O)[nH]c1=O` displayed an Inhibition % of 75.1%.

`C=CC(=O)Nc1cnn2ccccc12` came in with an Inhibition % of 97%.

Take `O=C(CCl)N1c2ccccc2CCc2ccccc21`: the Inhibition % stood at 61%.

Compound `NC(=O)c1ccsc1NC(=O)CCCl` showed an Inhibition % of 9.06%.

On to `Cc1cc(C)nc(S)c1`, for which the Inhibition % is on record as 6.52%.

Consider `Cc1nc(C2CC2)nc(S)c1C(=O)O`, for which the Inhibition % came out at 51.1%.

The compound `O=C1OCCC1Sc1nnc(C2CCCCC2)o1` (centres unmarked) came in with an Inhibition % of 66.7%.

In the case of `O=C(CCl)c1ccc(C(F)(F)F)cc1`, the Inhibition % stood at 12%.

As to `O=C(NC1CCN(C2CCOC2=O)CC1)c1cccs1` (centres unmarked), the Inhibition % amounted to 7.52%.

Regarding `CC1(C)[C@@H](Nc2cnc(C#N)cn2)[C@@H]1c1ccccc1` (racemic), the Inhibition % was determined as 10.2%.

As for `NC(=O)N1CCc2cc(S(=O)(=O)F)ccc21`, the Inhibition % turned out to be 10.9%.

In the case of `COc1cccc(CS)c1`, the Inhibition % came to 15.4%.

On to `COc1cc(S(=O)(=O)n2cccn2)ccc1F`, for which the Inhibition % came out at 1.65%.

Compound `C=CC(=O)N1CCOCC(C)C1` (centres unmarked) displayed an Inhibition % of 6.12%.

The compound `CC(=O)Nc1ccc(C(=O)CCl)cc1` registered an Inhibition % of 82.5%.

Compound `O=C(O)c1nccnc1S` registered an Inhibition % of 83.1%.

For the compound `CN(CCOc1ccccc1F)c1cccnc1C#N`, the Inhibition % is on record as 40.3%.

`O=c1[nH]c(=O)n(CCC2OCCO2)cc1Cl`: the Inhibition % was found to be 5.36%.

Take `CS(=O)(=O)N1CCCc2cc(C(=O)CCl)ccc21`: the Inhibition % turned out to be 76.4%.

The compound `Cc1nc(C=CC(=O)N2CCC(C)(C(=O)O)C2)cs1` (centres unmarked) had an Inhibition % of 5.72%.

Compound `O=c1[nH]c(Cc2ccncc2)no1` registered an Inhibition % of 6.48%.

Compound `O=C(CCCCl)N1CCCCC1` gave an Inhibition % of 2.86%.

Turning to `CCOC(=O)c1ccc(NC(=O)CCl)cc1`, the Inhibition % is given as 56.5%.

Turning to `COc1ccc(C(C)(C)C)cc1NC(=O)CCl`, the Inhibition % is given as 10.8%.

With `C=CC(=O)N1C[C@]2(C)CC[C@@H](C2)C1(C)C`, the Inhibition % was determined as 15%.

`CC1(C)OB(C2CNC2)OC1(C)C.O=C(O)C(F)(F)F` yielded an Inhibition % of 11.6%.

Turning to `O=C(N1CCC1c1ccccc1)n1ccnc1` (centres unmarked), the Inhibition % was determined as 11.7%.

Compound `C=CC(=O)Nc1cnn(COC)c1` came in with an Inhibition % of 17.1%.

On to `CCC(C#N)NS(=O)(=O)c1ccc(S(=O)(=O)F)cc1` (centres unmarked), for which the Inhibition % came to 31.6%.

Turning to `CCNS(=O)(=O)c1ccc(B2OC(C)(C)C(C)(C)O2)c(C)c1`, the Inhibition % stood at 5.32%.

`C=CC(=O)N1CCSC2(CCC2)CC1` returned an Inhibition % of 10.9%.

For the compound `CC1(C)OB(c2ccnn2-c2ccccc2)OC1(C)C`, the Inhibition % is listed as 14.9%.

The compound `CCC1(C)NC(=O)N(NC(=O)CCl)C1=O` (centres unmarked) gave an Inhibition % of 9.56%.

`Cc1cccc(N(Cc2ccccc2)C(=O)CCl)c1` showed an Inhibition % of 9.42%.

`O=c1ccc2cc(S(=O)(=O)OCC(F)(F)F)ccc2o1` had an Inhibition % of 6.17%.

Compound `CC(=O)NCc1ccc(S(=O)(=O)NC(=O)CCl)cc1` returned an Inhibition % of 3.06%.

`Cl.O=C(CCl)N1CCN(c2cccc(Cl)c2)CC1` gave an Inhibition % of 44.3%.

For the compound `CN(C)S(=O)(=O)c1ccc(NC(=O)CCCl)cc1`, the Inhibition % is recorded as 7.94%.

In turn, `Cc1cc(C)cc(OC(=O)N2CCOCC2)c1` yielded an Inhibition % of 6.2%.

Compound `N#Cc1cc(N2CC(O)CC2c2cccc(F)c2)ccn1` (centres unmarked) registered an Inhibition % of 12.9%.

`C=CC(=O)NCC1CCC2(CCC2)CO1` (centres unmarked) displayed an Inhibition % of 5.32%.

`C=CC(=O)NCCCC(=O)N1CCc2sccc2C1` gave an Inhibition % of 10.7%.

For the compound `O=c1[nH]c(-c2cccc(S(=O)(=O)F)c2)nc2sc3c(c12)CCC3`, the Inhibition % amounted to 88.5%.

Turning to `O=C(CCl)Nc1ccc2c(c1)OC1(CCCCC1)O2`, the Inhibition % worked out at 93.3%.

Compound `O=C(CCl)Nc1ccc(S(=O)(=O)N2CCCC2)cc1` registered an Inhibition % of 85.4%.

With `C=CC(=O)NCC1COC(=O)N1` (centres unmarked), the Inhibition % is on record as 13.5%.

On to `CCOc1ccc(CN(C)C(=O)CCl)cc1`, for which the Inhibition % turned out to be 67.6%.

`Cc1sc(NC(=O)CCl)c(C)c1C` came in with an Inhibition % of 56.3%.

Take `C=CC(=O)NCC1(C)CCOCC1`: the Inhibition % is listed as 4.38%.

The compound `CCc1nc(C(C#N)=Cc2cnn(C)c2)sc1C` displayed an Inhibition % of 2.61%.

In turn, `O=C(CCl)Nc1ccc2c(c1)NC(=O)CO2` yielded an Inhibition % of 32.7%.

In the case of `O=C(CCl)c1cnc(N2CCCCC2)s1`, the Inhibition % is 8.03%.

`O=C(CCl)Nc1nc(-c2cccs2)cs1` registered an Inhibition % of 11.6%.

For the compound `Cc1nn(-c2ccccc2)c(C)c1CNC(=O)CCl`, the Inhibition % is on record as 13.2%.

In turn, `C=CC(=O)N(C)CC(=O)N1CCOCC1` showed an Inhibition % of 16.7%.

`CCc1cc(S(=O)(=O)n2ccnc2)ccc1OC`: the Inhibition % stood at 7.72%.

In the case of `CCN(Cc1ccc2c(c1)OCO2)C(=O)CCl`, the Inhibition % came to 9.14%.

The values above are taken from paper PMC9574860, “Chemical Toolkit for PARK7: Potent, Selective, and High-Throughput” (Journal of Medicinal Chemistry, 2022).
